SMILES strings stand for the structures. The source made the active and inactive calls.

These results are taken from PubChem BioAssay.

Experiment [1] has as its system Human papillomavirus type 1a protein E7 (residues 44-93). The experiment can be described thus: HPV1a E7 fragment binders on microarrays, primary screen, biochemical, small-molecule microarray, residues 44-93, 635 nm fluorescence (AID 1108).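 Note: E7 fragment applied at 1 µg/mL in TBST for 1 h at 4 C; score combines spot fluorescence with its signal to noise ratio.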 Particulars: small-molecule microarray binding, fluorescence 635 nm; higher = more signal.
The nature of experiment [2]: modulators of HCV replicon luciferase signal, primary screen, HCV replication inhibitor project, Huh7 cells, luciferase reporter (AID 1109).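 Note: huh7 hepatoma cells harbouring a luciferase neomycin HCV replicon reporter; luciferase luminescence as measure of HCV replicon replication; test concentration not given here.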 Particulars: 48 h, higher = more signal. A general note: In antiviral work, replicon cells carry a viral genome segment that copies itself.
The target in experiment [3] is Left-right determination factor 2 (Homo sapiens) (UniProt O00292). Kind of experiment: LEFTY2 binders on small-molecule microarrays, primary screen, biochemical, small-molecule microarray, 635 nm fluorescence scan (AID 1110). Particulars: LEFTY2 binding, higher = more signal.
Experiment [4] concerns the target Calmodulin-1 (Homo sapiens) (UniProt P0DP23). The experiment can be described thus: CALM1 binders on microarrays, EGTA buffer, profiling panel, biochemical, small-molecule microarray, Cy5-labelled CALM1 (AID 1111).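 Note: labelled calmodulin applied in Tris saline Tween buffer holding calcium plus EGTA and DTT.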 Conditions: Cy5-CALM1 binding fluorescence, higher = more signal.
The target is the same in experiment [5]. Kind of experiment: calcium-bound CALM1 binders on microarrays, profiling panel, artefact control for SMM control-protein annotation, biochemical, small-molecule microarray, Cy5-labelled CALM1, plus calcium (AID 1112).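 Note: score merges spot fluorescence with signal to noise from triplicate slides.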 Conditions: Cy5-CALM1 binding fluorescence, higher = more signal.
The nature of experiment [6]: small-molecule microarray binders of probe aWnt5a, primary screen, biochemical, biotinylated probe, 635/667 nm fluorescence (AID 1113).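 Note: score merges 667 nm fluorescence intensity with signal-to-noise per printed feature.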 Conditions: higher = more signal.
Experiment [7] in a line: small-molecule microarray binders of probe aShh, primary screen, biochemical, biotinylated probe, 635/667 nm fluorescence (AID 1114).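 Note: probe is biotin-labelled aShh protein from a stem cell growth factor screen; measures binding of labelled protein to compounds printed on the slide; score merges feature fluorescence at 667 nm with signal-to-noise.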 Particulars: higher = more signal.
Experiment [8] in a line: small-molecule microarray binders of probe aNog, primary screen, biochemical, biotinylated probe, 635/667 nm fluorescence (AID 1115).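 Note: probe is biotinylated aNog protein used at 0.15 µg/mL for 1 h at 4 C; z-score combines 667 nm fluorescence of each spot with its signal to noise.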 Particulars: higher = more signal.
For experiment [9], the target named is Torsin-1A-interacting protein 1 (Homo sapiens) (UniProt Q5JTV8). The experiment can be described thus: LAP1 binders from COS7 cell lysate, primary screen, small-molecule microarray, 635/667 nm fluorescence (AID 1116). Conditions: COS7-hLAP1 lysate binding, 635 nm fluorescence, higher = more signal.
Experiment [10] concerns the target Alpha-bungarotoxin (Bungarus multicinctus) (UniProt P60615). Kind of experiment: alpha-bungarotoxin binders on microarray, profiling panel, artefact control for SMM control protein annotation, biochemical, small-molecule microarray, Alexa647 label, 635/667 nm fluorescence (AID 1117). Conditions: alpha-BTX-A647 binding fluorescence, higher = more signal.
In the next experiment the target is Albumin (Bos taurus) (UniProt P02769). Kind of experiment: bovine serum albumin binders on microarray, profiling panel, artefact control for SMM control protein annotation, biochemical, small-molecule microarray, Alexa647 label, 635/667 nm fluorescence (AID 1118).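 Note: score merges 667 nm emission intensity and signal-to-noise per printed compound spot.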 Conditions: BSA-A647 binding, fluorescence 635 nm, higher = more signal.
The nature of experiment [11]: small-molecule microarray binders of probe aXIP, primary screen, biochemical, NeuroSMM set, 635/667 nm fluorescence (AID 1119).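 Note: probe is the protein aXip251-270 applied at 1 µg/mL to compound-printed slides; binding of probe to printed compounds measured as 667 nm fluorescence plus signal to noise.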 Particulars: higher = more signal, called active from +8 up or from −8 down.
Experiment [12] can be described thus: small-molecule binders of probe aNOTCH3, primary screen, biochemical, small-molecule microarray, 635/667 nm fluorescence (AID 1120).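 Note: probe is a biotin-tagged antibody raised against NOTCH3 rather than NOTCH3 protein; score merges spot fluorescence near 667 nm with spot signal to noise.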 Particulars: higher = more signal.
A short description of experiment [13]: small-molecule binders of probe aNOTCH2, primary screen, biochemical, small-molecule microarray, 635/667 nm fluorescence (AID 1121).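 Note: score merges feature fluorescence read at 667 nm with its signal to noise.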 Particulars: higher = more signal.
Experiment [14] concerns the target Carbonic anhydrase 2 (Homo sapiens) (UniProt P00918). Kind of experiment: CAII small-molecule binders, profiling panel, biochemical, small-molecule microarray, Alexa647-labelled CAII (AID 1122). Conditions: CAII-A647 binding fluorescence, higher = more signal.
A short description of experiment [15]: COS7 lysate on small-molecule microarray, probe aHis, 635 nm (AID 1123).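 Note: z-score combines 667nm fluorescence intensity with signal-to-noise per printed compound spot.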 Conditions: COS7 cell lysate, fluorescence, higher = more signal.
A short description of experiment [16]: compound binding in COS7 lysate, probe aLAP1, primary screen, cell lysate, small-molecule microarray (AID 1124).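 Note: lysate comes from COS7 cells expressing LAP1 and is applied at 0.3 µg/mL; score merges spot fluorescence near 667 nm with signal-to-noise over triplicate slides.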 Conditions: probe aLAP1, fluorescence, higher = more signal.
The next experiment has as its system Sam68 (KHDRBS1). The experiment can be described thus: Sam68 small-molecule binders, primary screen, biochemical, small-molecule microarray, 635 nm fluorescence (AID 1125).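 Note: score merges 667 nm channel intensity with signal to noise over triplicate slides.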 Conditions: small-molecule microarray binding, higher = more signal.
The subject of experiment [17] is Chordin-like protein 2 (CHRDL2). The experiment can be described thus: CHRDL2 small-molecule binders, primary screen, biochemical, small-molecule microarray, 635 nm fluorescence (AID 1126).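 Note: printed compound slides probed with Chrdl2 protein at 4 µg/mL for 1 h at 4 C; score merges 667 nm emission intensity with signal to noise over three replicate slides.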 Particulars: small-molecule microarray binding, fluorescence 635 nm; higher = more signal.
Experiment [18] addresses Concanavalin-A (Canavalia ensiformis) (UniProt P02866). Kind of experiment: ConA small-molecule binders, primary screen, artefact control for SMM control protein annotation, biochemical, small-molecule microarray, Alexa647 label, 635 nm (AID 1127).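 Note: z combines 667 nm emission intensity with signal-to-noise across three replicate slides.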 Particulars: ConA-A647 binding fluorescence, higher = more signal.

Chain of Torsin-1A-interacting protein 1 (Homo sapiens) (Q5JTV8 whole entry, looked up): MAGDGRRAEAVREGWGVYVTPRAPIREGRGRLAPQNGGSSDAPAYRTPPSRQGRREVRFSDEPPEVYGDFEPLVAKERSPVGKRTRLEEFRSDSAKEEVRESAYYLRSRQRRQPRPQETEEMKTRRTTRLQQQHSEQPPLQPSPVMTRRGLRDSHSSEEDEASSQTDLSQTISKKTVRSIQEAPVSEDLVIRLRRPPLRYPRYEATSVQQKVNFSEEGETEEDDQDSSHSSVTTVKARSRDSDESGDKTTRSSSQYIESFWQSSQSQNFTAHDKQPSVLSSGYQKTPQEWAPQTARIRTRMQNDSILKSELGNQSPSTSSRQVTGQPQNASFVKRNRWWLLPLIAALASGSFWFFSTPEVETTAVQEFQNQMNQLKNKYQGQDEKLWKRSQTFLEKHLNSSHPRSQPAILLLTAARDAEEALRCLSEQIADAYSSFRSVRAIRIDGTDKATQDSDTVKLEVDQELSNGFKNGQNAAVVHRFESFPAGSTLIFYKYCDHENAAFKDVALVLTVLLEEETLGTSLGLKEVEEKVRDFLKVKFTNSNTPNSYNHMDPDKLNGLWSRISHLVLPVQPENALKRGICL
Chain of Albumin (Bos taurus) (P02769 whole entry, looked up): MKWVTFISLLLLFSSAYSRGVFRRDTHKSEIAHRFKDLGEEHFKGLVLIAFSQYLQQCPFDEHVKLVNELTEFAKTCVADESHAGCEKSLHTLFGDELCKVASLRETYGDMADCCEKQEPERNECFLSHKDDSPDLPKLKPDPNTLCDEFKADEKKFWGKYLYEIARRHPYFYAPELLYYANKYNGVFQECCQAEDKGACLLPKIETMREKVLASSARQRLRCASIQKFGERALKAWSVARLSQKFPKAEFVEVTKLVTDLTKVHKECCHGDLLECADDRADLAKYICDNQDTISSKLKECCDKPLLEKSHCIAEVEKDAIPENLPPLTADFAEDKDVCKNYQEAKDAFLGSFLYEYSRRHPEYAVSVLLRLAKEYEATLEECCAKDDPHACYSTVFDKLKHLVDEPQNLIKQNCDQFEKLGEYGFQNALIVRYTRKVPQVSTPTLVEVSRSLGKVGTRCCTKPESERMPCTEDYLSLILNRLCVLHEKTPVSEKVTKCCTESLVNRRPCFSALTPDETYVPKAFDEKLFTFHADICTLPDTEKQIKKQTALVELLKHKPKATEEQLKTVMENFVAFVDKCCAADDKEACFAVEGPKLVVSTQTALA
Chain of Concanavalin-A (Canavalia ensiformis) (P02866 whole entry, looked up): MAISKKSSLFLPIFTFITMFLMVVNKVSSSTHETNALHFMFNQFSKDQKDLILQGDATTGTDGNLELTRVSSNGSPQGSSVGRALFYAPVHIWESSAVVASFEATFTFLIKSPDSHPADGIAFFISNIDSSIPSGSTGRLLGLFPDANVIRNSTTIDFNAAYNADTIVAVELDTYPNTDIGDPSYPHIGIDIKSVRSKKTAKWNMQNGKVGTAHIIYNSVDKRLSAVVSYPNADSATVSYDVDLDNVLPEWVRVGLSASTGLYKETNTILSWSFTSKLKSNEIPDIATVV
Chain of Alpha-bungarotoxin (Bungarus multicinctus) (P60615 whole entry, looked up): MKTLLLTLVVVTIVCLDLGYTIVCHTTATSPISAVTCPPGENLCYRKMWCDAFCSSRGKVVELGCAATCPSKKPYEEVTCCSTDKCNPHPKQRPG
Chain of Left-right determination factor 2 (Homo sapiens) (O00292 whole entry, looked up): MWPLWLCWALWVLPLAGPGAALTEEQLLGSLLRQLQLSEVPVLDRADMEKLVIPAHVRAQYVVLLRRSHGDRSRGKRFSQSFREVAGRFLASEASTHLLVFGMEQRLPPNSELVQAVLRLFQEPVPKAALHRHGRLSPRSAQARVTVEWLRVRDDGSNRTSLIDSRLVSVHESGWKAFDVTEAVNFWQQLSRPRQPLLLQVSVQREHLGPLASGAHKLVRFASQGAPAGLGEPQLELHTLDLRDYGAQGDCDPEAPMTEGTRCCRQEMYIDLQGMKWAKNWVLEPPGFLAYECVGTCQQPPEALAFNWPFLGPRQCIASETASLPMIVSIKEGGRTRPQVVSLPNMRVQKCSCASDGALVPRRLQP

With `CC(C)[C@H]1NC(=O)[C@@]23C(=O)N[C@@H](Cc4ccccc4)C2[C@H](C)[C@@]2(C)O[C@H]2C3/C=C/C/C=C\CNC(=O)[C@H](Cc2ccccc2)NC1=O` (stereo not given in full), the composite z-score was 1.33 in [1]; 0.736 in [3]; -0.28 in [4]; -0.584 in experiment [5]; -0.158 in [6]; -0.0553 in experiment [7]. Besides, the composite z-score was -0.505 in experiment [8]; 0.512 in [9]; 0.807 in [10]; 0.347 with Albumin (Bos taurus); 0.204 in [12]; -0.19 in experiment [13]. The composite z-score in experiment [14] came out at 0.318; in experiment [15] it was 0.836; in experiment [16] it was 0.582; in the experiment with Sam68 (KHDRBS1), 1.29; in experiment [17], 0.908; in experiment [18], 0.273. In [2], this compound gave a z-score of -0.26. For the same compound, the composite Z-score in experiment [11] was 0.167 (inactive).
On to `NC(=O)NCC#Cc1ccc2c(c1)[C@]1(C(=O)N2)[C@H](C(=O)N2CCN(c3ncccn3)CC2)[C@H]2C(=O)O[C@H](c3ccccc3)[C@H](c3ccccc3)N2[C@@H]1c1ccc(OCCO)cc1`, for which the composite z-score in experiment [1] was 1.23; in experiment [3], 0.0996; in [4] it was 0.756; in experiment [5] it was 0.514; in [6], 0.0775; in [7], -0.0553. Moreover, the composite z-score in [8] is 0.833; in experiment [9], 0.572; in experiment [10], 1.42; with Albumin (Bos taurus), 0.003; in experiment [12], 0.127; in experiment [13], -0.084. Further, the composite z-score is 0.236 in [14]; 0.944 in experiment [15]; 0.241 in [16]; 0.982 with Sam68 (KHDRBS1); 0.106 in [17]; 0.972 in experiment [18]. In [2], the z-score was -1.6. Moreover, the composite Z-score in experiment [11] is 0.17 (inactive).
As to `C=CCC(OC(C)=O)[C@@H]1[C@@H](N(Cc2cccc3ccccc23)C(=O)c2ccc(-c3ccccc3)cc2)c2cc(OCCCO)ccc2N1C(=O)c1ccc(-c2ccccc2)cc1` (stereo not given in full), the composite z-score in experiment [1] was 0.635; in [3], 0.385; in [4], 0.603; in experiment [5], 1.16; in experiment [6], -0.0819; in experiment [7], 0.0899. Further, the composite z-score in [8] was 0.355; in [9], 0.35; in [10], 0.439; with Albumin (Bos taurus), -0.0811; in [12] it was -0.0647; in experiment [13] it was -0.0294. Besides, the composite z-score was 0.255 in experiment [14]; 0.384 in experiment [15]; 0.205 in experiment [16]; -0.225 with Sam68 (KHDRBS1); -0.046 in [17]; -0.441 in experiment [18]. Moreover, the z-score in experiment [2] is -0.681. Also, the composite Z-score in experiment [11] is -0.646 (inactive).
As for `CO[C@H]1O[C@H](CO)[C@@H](OC(=O)Nc2cccc(F)c2)[C@H](OC(=O)Nc2ccccc2-c2ccccc2)[C@H]1OC(=O)Nc1ccccc1-c1ccccc1`, the composite z-score was 1.48 in experiment [1]; 0.494 in experiment [3]; 0.88 in experiment [4]; -0.305 in experiment [5]; 0.0692 in [6]; -0.0977 in experiment [7]. Also, the composite z-score in experiment [8] was 0.895; in experiment [9] it was 1.09; in [10], 0.816; with Albumin (Bos taurus), -0.8; in experiment [12] it was 0.206; in experiment [13] it was -0.0226. In addition, the composite z-score in experiment [14] amounted to 0.577; in experiment [15], 2.33; in [16] it was 0.57; in the experiment with Sam68 (KHDRBS1) it was 1.3; in experiment [17], 0.484; in experiment [18], 0.924. This compound also yielded a z-score in [2] of -3.82. Further, the composite Z-score in [11] was 0.55 (inactive).
With `Cc1ccc(C(C)CC(O)C2C=CC3C(=O)N(c4ccccc4)C(=O)C3N2Nc2ccc(C#N)cc2)o1` (stereo not given), the composite z-score was 1.42 in experiment [1]; 0.168 in experiment [3]; 1.48 in [4]; 0.314 in experiment [5]; -0.0044 in [6]; 0.138 in experiment [7]. In addition, the composite z-score in experiment [8] stood at 0.526; in [9], 1.16; in [10], 1.17; in the experiment with Albumin (Bos taurus), 1; in experiment [12], 0.0744; in experiment [13], 0.115. Also, the composite z-score is 0.707 in experiment [14]; 3.21 in experiment [15]; 0.825 in experiment [16]; 1.29 with Sam68 (KHDRBS1); -0.387 in experiment [17]; 1.16 in experiment [18]. The z-score in experiment [2] was 0.0453. Besides, in experiment [11], the composite Z-score is -0.102 (inactive).
`Cc1nc2cc(Br)ccc2c(=O)n1Cc1cccc(O)c1`: the composite z-score in experiment [1] is 0.804; in experiment [3] it was 0.874; in [4], 0.523; in experiment [5], 0.302; in experiment [6], -0.0263; in experiment [7] it was -0.0946. Moreover, the composite z-score in experiment [8] was 0.761; in experiment [9], 1.21; in [10] it was -0.0871; with Albumin (Bos taurus), 0.417; in [12], -0.119; in [13] it was -0.12. For the same compound, the composite z-score is 0.218 in [14]; 1.28 in experiment [15]; 1.09 in experiment [16]; 0.968 in the experiment with Sam68 (KHDRBS1); 1.04 in [17]; 0.799 in experiment [18]. This compound also yielded a z-score in experiment [2] of 0.201. Moreover, the composite Z-score in [11] is 0.0614 (inactive).
